The record followed here is PubChem BioAssay.

Each structure is given as a SMILES string. For part of these data: Results with a measured potency or affinity are listed apart. Active and inactive are the calls of the source.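 Rule for the calls, unless noted: active = z-score of at least 1.8 in each of two replicates, scored against plate mean and spread of sample wells; inactive = the rest.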 Numbered stars: 1 amine (or outer) side, 2 acyl side, 3 side chain; on linkers, the order of the positions; unused ones are H or OH. Bridge positions count the residues as written; N and C are the ends. Square brackets hold non-standard residues; d marks the D form. Peptide text beside a SMILES is read from it. * marks the point of attachment. ξ: configuration not given here. ΔAla(Z-3-ureido) = NC(=O)N/C=C(\N)C(=O)O; X2 = NC1=NCCC(C(N[*:1])C(=O)[*:2])N1; ξβ3hOrn = NCCCC(N)CC(=O)*; Dap = NC[CH](N)C(=O)O

By inhibition is commonly meant the drop in the measured response relative to a control, in per cent. The viability is a read-out of living cells in per cent, often relative to untreated cells.

The nature of experiment [1]: blockers of polyQ-driven CASP3 activation – cell-based (AID 1583). To be noted: polyglutamine-induced caspase-3 activation, cell assay; stronger effect = higher value;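 tested at 10 µM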.
A short description of experiment [2]: yeast 75Q aggregation reduction – 75Q-TubU reporter (AID 1593). To be noted: Yeast 75Q polyglutamine aggregation reporter.
A short description of experiment [3]: restoration of touch response, mutant HTT neurons – whole organism, C. elegans mechanosensory neurons, N-terminal huntingtin (AID 1599). To be noted: C. elegans polyQ-huntingtin mechanosensory neurons, stronger effect = higher value.
A short description of experiment [4]: blockers of cytochrome c efflux from mitochondria – biochemical, purified mitochondria (AID 1603).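 Note: mouse liver mitochondria challenged with calcium chloride; signal normalized to the plate average as 100%.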 To be noted: stronger effect = lower value.
Experiment [5] can be described thus: polyglutamine aggregate formation blockers (AID 1604). To be noted: polyglutamine-induced protein aggregation inhibition assay; stronger effect = higher value; tested at 2.5 µM.
Experiment [6] in a line: glutamate transport activators, MN-1 cells, MN-1 cell line (AID 1612).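 Note: tested at 1 µM final; 0% = mean of DMSO vehicle wells on each plate; positive means more glutamate uptake than control and negative means less.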 To be noted: MN-1 motor neuron cells, stronger effect = higher value.
A short description of experiment [7]: GFP-Q80 aggregate reduction, neuronal-like cells, cell-based, NGF-treated PC12, GFPQ80 (AID 1614).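 Note: lower means fewer inclusions and 0 means no inclusions at all.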 To be noted: PC12 NGF-treated GFP-polyQ80 inclusion reduction.
The nature of experiment [8]: 75Q-TubH aggregate inhibition, S. cerevisiae, yeast (AID 1616). To be noted: S. cerevisiae 75Q-TubH polyglutamine aggregation suppression; stronger effect = higher value.
The nature of experiment [9]: P. berghei load reduction in hepatocytes – cell-based, HepG2, luciferase luminescence, HepG2 viability, primary screen (AID 624349; in the data active = parasite load remaining mostly below about 12%, no sharp cut-off; inactive = mostly above about 10%;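 note: 100% = mean of DMSO negative control wells on the same plate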). The note with it: P. berghei liver stage in HepG2, luciferase luminescence, concentration not given here; parasite load remaining: stronger effect = lower value; viability: measured here: HepG2 viability without parasites.
Experiment [10] is described as follows: galactose survival enhancers in mitochondrial complex I cybrids – cell-based, galactose medium, ATP luminescence, primary screen (AID 1645843).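 Note: positive z means more ATP and so rescue of galactose-driven cybrid death.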 To be noted: complex I mutant cybrid cells, 72 h, stronger effect = higher value.

Turning to `NCCCCC(N)C(=O)NC(Cc1c[nH]c2ccccc12)C(=O)NC(CCCCN)C(=O)O` (stereo not drawn) (H-Lys-Trp-Lys-OH; configuration not given here), in experiment [1], the inhibition amounted to 5.19%. The compound further returned a score in experiment [2] of 1.32. Further, the rescue above control in experiment [3] came to 22.9. Also, the cytochrome c release ratio in experiment [4] came to 0.99. Besides, in experiment [5], the inhibition of aggregation is 83.9%. Further, in experiment [6], the glutamate uptake change is 46.5%. Also, the inclusion score in experiment [7] amounted to 2. In experiment [8], this compound gave an aggregation suppression score of 1.18.
For the compound `NC[C@@H]1O[C@H](O[C@H]2[C@@H](O)[C@H](O[C@@H]3[C@@H](O)[C@H](N)C[C@H](N)[C@H]3O[C@@H]3O[C@H](CO)[C@@H](O)C[C@H]3N)O[C@@H]2CO)[C@H](N)[C@@H](O)[C@@H]1O[C@H]1O[C@H](CO)[C@@H](O)[C@H](O)[C@@H]1O`, the inhibition in [1] was -3.41%. For the same compound, the score in experiment [2] turned out to be 1.7. Besides, the rescue above control in experiment [3] stood at 7.71. Also, the cytochrome c release ratio in experiment [4] turned out to be 0.95. Moreover, the inhibition of aggregation in experiment [5] turned out to be 11.6%. In addition, the glutamate uptake change in experiment [6] was 1.1%. In [7], this compound displayed an inclusion score of 2. The same compound returned an aggregation suppression score in [8] of 1.86.
In the case of `C[C@@H]1CC2C3C[C@H](F)C4=CC(=O)C=CC4(C)C3(F)[C@@H](O)CC2(C)C1C(=O)COC(=O)C(C)(C)C` (stereo partly drawn), the inhibition in experiment [1] is 26.8%. Further, the score in experiment [2] came to 0.1. In experiment [3], this compound had a rescue above control of -3.49. Besides, the cytochrome c release ratio in experiment [4] was 1.09. Besides, the inhibition of aggregation in experiment [5] amounted to 38%. In addition, in [6], the glutamate uptake change is 10.9%. In addition, the inclusion score in experiment [7] was 2. This compound gave an aggregation suppression score in experiment [8] of 0.899.
On to `CC1(C)O[C@@H]2C[C@H]3C4C[C@H](F)C5=CC(=O)C=CC5(C)[C@@]4(F)[C@@H](O)C[C@]3(C)[C@]2(C(=O)CO)O1` (stereo partly drawn), for which, in experiment [1], the inhibition is -27.2%. Besides, in experiment [2], the score was found to be 1.29. Also, the rescue above control in experiment [3] was -9.42. Besides, the cytochrome c release ratio in experiment [4] amounted to 0.94. Besides, in [5], the inhibition of aggregation turned out to be 61.1%. The glutamate uptake change in experiment [6] came out at 15.9%. In addition, in experiment [7], the inclusion score is 2. The compound also came in with an aggregation suppression score in experiment [8] of 1.43.
For `NC[C@@H]1O[C@H](OC2[C@@H](O)[C@H](O[C@@H]3[C@H](N)[C@@H](O)C[C@H](N)[C@H]3O[C@H]3O[C@H](CO)[C@@H](O)[C@H](O)[C@H]3N)O[C@@H]2CO)[C@H](N)[C@@H](O)[C@@H]1O` (stereo partly drawn), the inhibition in experiment [1] is 25.1%. For the same compound, in [2], the score is 0.88. Besides, the rescue above control in experiment [3] is -2.53. Further, the cytochrome c release ratio in experiment [4] worked out at 1.33. For the same compound, the inhibition of aggregation in experiment [5] is 16.8%. The glutamate uptake change in [6] worked out at 21.4%. Also, the inclusion score in [7] is 2. The compound also yielded an aggregation suppression score in [8] of 0.564.
Consider `CC(=O)N[C@@H](Cc1c[nH]c2ccccc12)C(=O)O`, for which, in experiment [1], the inhibition amounted to 20.8%. For the same compound, in experiment [2], the score came to 1.18. Moreover, the rescue above control in experiment [3] was 0.41. Further, the cytochrome c release ratio in experiment [4] came out at 0.48. In experiment [5], the inhibition of aggregation came out at 74.4%. Also, in experiment [6], the glutamate uptake change stood at 9.72%. In experiment [7], this compound showed an inclusion score of 2. For the same compound, the aggregation suppression score in experiment [8] stood at 1.31. In experiment [9], the parasite load remaining was 106% (inactive) and the viability came out at 70.5%.
On to `CC1CC2C3CCC4=CC(=O)C=CC4(C)[C@@]3(F)C(O)CC2(C)[C@@]1(O)C(=O)CO` (stereo partly drawn), for which, in experiment [1], the inhibition was 7.1%. Besides, the score in experiment [2] was determined as 1.26. The compound further gave a rescue above control in experiment [3] of 8.02. Moreover, the cytochrome c release ratio in experiment [4] was 1.12. Moreover, the inhibition of aggregation in [5] worked out at 59.3%. In addition, the glutamate uptake change in [6] is -14.9%. In addition, in experiment [7], the inclusion score amounted to 2. In experiment [8], this compound yielded an aggregation suppression score of 1.3.
`CC(C)CC1NC(=O)CNC1=O` (stereo not drawn): the inhibition in experiment [1] came to 8.98%. The score in experiment [2] turned out to be 1.33. The rescue above control in [3] was -6.28. Also, the cytochrome c release ratio in experiment [4] was 1.01. Moreover, the inhibition of aggregation in experiment [5] was -30.2%. Moreover, the glutamate uptake change in experiment [6] is -1.97%. Moreover, in experiment [7], the inclusion score worked out at 2. The compound further returned an aggregation suppression score in experiment [8] of 0.832.
As for `NCCCCC(N)C(=O)NCC(=O)NC(Cc1cnc[nH]1)C(=O)NC(CCCCN)C(=O)O` (stereo not drawn) (H-KGHK-OH; configuration not given here), in [1], the inhibition was -1.51%. The compound also returned a score in experiment [2] of 2.04. The rescue above control in experiment [3] was determined as 2.83. In experiment [4], the cytochrome c release ratio was 0.86. Also, the inhibition of aggregation in experiment [5] is 36%. In addition, the glutamate uptake change in [6] was determined as 18.4%. Besides, the inclusion score in experiment [7] amounted to 2. Also, the aggregation suppression score in experiment [8] worked out at 1.42.
For `NCCCC(N)CC(=O)NCC1NC(=O)C(CO)NC(=O)C(N)CNC(=O)C(C2CCN=C(N)N2)NC(=O)/C(=C/NC(N)=O)NC1=O` (stereo not drawn) (H-[Dap]S[Dap](ξβ3hOrn)[ΔAla(Z-3-ureido)][X2]; lactam 1-C; configuration not given here), the inhibition in experiment [1] is 21.4%. The same compound had a score in [2] of 1.54. Also, the rescue above control in experiment [3] came to 3.33. Further, in experiment [4], the cytochrome c release ratio worked out at 2.07. Further, in experiment [5], the inhibition of aggregation was -24.2%. For the same compound, in experiment [6], the glutamate uptake change stood at 13.7%. For the same compound, the inclusion score in experiment [7] came to 1. For the same compound, in experiment [8], the aggregation suppression score stood at 0.882.
`Fc1ccc(C(c2ccccc2)(c2ccccc2F)n2ccnc2)cc1` (stereo not drawn) displayed an inclusion score in experiment [7] of 2.
Turning to `O=c1cc(-c2ccccc2Cl)nc(-c2ccc(CN3CCC[C@@H](O)C3)cc2)[nH]1`, in experiment [10], the z-score was -0.605 (inactive).
With `CC(Cc1cccnc1)n1cnc2sc3c(c2c1=O)CCCCC3` (stereo not drawn), in [10], the z-score is 0.91 (inactive).
Still for that read-out and setting: then `Cc1cc(CN2CCNCC2)ccc1OC1(C(=O)O)CCSCC1`, with 0.115 (inactive); and `Cc1ccc(C(=O)NCC2CCCN(C(=O)C3CC3)C2)cn1` (stereo not drawn), with -0.52 (inactive); and `Cc1occc1C(=O)Nc1ccccc1C(=O)N(C)Cc1ccccn1`, with -0.21 (inactive).
Take `CCOC(=O)c1ccc(N2CCC(c3ccc(F)cc3)C2)nc1` (stereo not drawn): the z-score in experiment [10] was 0.975 (inactive).
`Cc1nn(C)cc1-c1ccnc(NCCc2nc(-c3ccccn3)no2)n1`: the z-score in experiment [10] is -0.82 (inactive).
On to `CCn1nc(C(C)C)cc1C(=O)N1CCC(n2cc(CC(C)C)nn2)CC1`, for which the z-score in [10] was -0.55 (inactive).
On the same count and under the same terms, then `CC(Oc1ccc2c(c1)OCO2)C(=O)N(Cc1nccn1C)C(C)C` (stereo not drawn), with -0.22 (inactive); and `OC1(c2ccccc2)CCN(Cc2ccc(F)cc2Cl)C1` (stereo not drawn), with -0.93 (inactive).
